Results as given in PubChem BioAssay (EPA / NIEHS).
More than one record can exist for a structure, and the calls need not agree. Active and inactive are the calls of the source. Rule for the calls: active = hit-call score of the fitted dose curve at least 0.9, where 1 is the maximum; inactive = score below 0.9.

Experiment: ATG_TGFb_CIS: Attagene CIS-FACTORIAL HepG2 Assay for human Transforming Growth Factor (TGF) (AID 2282967)
Conditions: HepG2 Attagene CIS TGFb reporter, mRNA transcription; actives raise or lower the signal
Description: ATG_CIS is a cell-based, multiplexed-readout assay that uses HepG2, a human liver cell line, with measurements taken at 24 hours after chemical dosing in a 24-well plate.ATG_TGFb_CIS is one of 52 assay component(s) measured or calculated from the ATG_CIS assay. It is designed to make measurements of mRNA induction, a form of inducible reporter, as detected with fluorescence intensity signals by Reverse transcription polymerase chain reaction (RT-PCR) and Capillary electrophoresis technology.Data from the assay component ATG_TGFb_CIS was analyzed into 1 assay endpoint. This assay endpoint, ATG_TGFb_CIS, was analyzed with bidirectional fitting relative to DMSO as the negative control and baseline of activity. Using a type of inducible reporter, measures of mRNA for gain or loss-of-signal activity can be used to understand the reporter gene at the transcription factor-level as they relate to the gene TGFB1. Furthermore, this assay endpoint can be referred to as a primary readout, because this assay has produced multiple assay endpoints where this one serves a reporter gene function. To generalize the intended target to other relatable targets, this assay endpoint is annotated to the growth factor intended target family, where the subfamily is transforming growth factor beta.
Human liver HepG2 cells are transiently transfected with multiple reporter transcription units (MRTUs) in 6-well plates using FuGene 6 reagent (Roche; 3 ml FuGene/1 mg DNA). The MRTU constructs are regulated by a cis-regulating element (promoter). […] A major difference between the CIS and TRANS system is that in CIS activities of endogenous TFs are measured, whereas the TRANS assay evaluates changes in activities of exogenous, chimeric NR-Gal4 proteins. […] At the end of 24 hour incubation, total RNA was isolated using TriZol reagent (Invitrogen). The isolated RNA is then reverse-transcribed using oligo(dT) primer and Mo-MLV reverse transcriptase (Invitrogen) with DNAse I (Ambion) treatment for 30 min. The one-tenth of the produced cDNA was amplified by PCR using Taq DNA polymerase (Invitrogen) and two reporter sequence-specific primers. The PCR products were fluorescently labeled by primer extension with 6-arboxyfluorescein (6-FAM) 5'-labeled reporter sequence-specific primer (2 min at 95 C, 20 s at 68 C and 10 min at 72 C) and these products were digested with 5U of HpaI (New England Biolabs) for 2h at 37 C. The fragments were purified using Qiaquick PCR columns (Qiagen), analyzed on an ABI 3130xL genetic analyzer (Applied Biosystems) with peak positions identified by using a set of X-rhodamine (ROX)-labeled MapMarker1000 molecular weight standards (BioVentures). The raw capillary electrophoresis data was processed using Attagraph software (Attagene).
For `C#CCO`, the outcome was “inactive”.
With `COC(=O)c1cc(Oc2ccc(Cl)cc2Cl)ccc1[N+](=O)[O-]` the AC50 was 66.8 µM (active).
With `CCCCCCCCCCCCCCC(Br)C(=O)O` (stereo not given) the AC50 was 162 µM (active).
For `Cc1ccccc1OP(=O)(Oc1ccccc1)Oc1ccccc1`, the outcome was “inactive”.
In the case of `O=C1C=CC(=O)c2ccccc21`, the outcome is reported as “inactive”.
For `CS(=O)(=O)c1ccc(C(=O)C2C(=O)CCCC2=O)c(Cl)c1COCC(F)(F)F`, the outcome was “inactive”.
In the case of `CC(C)(C1CCC(O)CC1)C1CCC(O)CC1` (stereo not given), the outcome is reported as “inactive”.
For `CCOP(=S)(OCC)O/N=C(\C#N)c1ccccc1`, the outcome was “inactive”.
With `CCN(CCO)CCO` the outcome was “inactive”.
In the case of `CNC(=O)CSP(=O)(OC)OC`, the outcome is reported as “inactive”.
For `O=C(Cl)OCCOCCOC(=O)Cl`, the outcome was “inactive”.
With `CC(C)(COCC1CO1)COCC1CO1` (stereo not given) the outcome was “inactive”.
With `Nc1nc(N)nc(Cl)n1` the outcome was “inactive”.
For `ClCc1ccccc1CCl`, the outcome was “inactive”.
For `O=C(CCl)Nc1ccccc1`, the outcome was “inactive”.
With `O=S(=O)(Oc1ccc(Cl)cc1)c1ccc(Cl)cc1` the AC50 was 63.8 µM (active).
In the case of `N#Cc1cccnc1`, the outcome is reported as “inactive”.
With `CCC[N+](CCC)(CCC)CCC` the outcome was “inactive”.
In the case of `c1csc(-c2ccc(-c3cccs3)s2)c1`, the AC50 is reported as 6.2 µM (active).
In the case of `Cc1cc(-c2cc(C)c(N)c(C)c2)cc(C)c1N`, the outcome is reported as “inactive”.
For `BrCc1ccc(Br)cc1`, the outcome was “inactive”.
In the case of `CCCCCCCCBr`, the outcome is reported as “inactive”.
For `O=C(O)COc1cc(Cl)c(Cl)cc1Cl`, the outcome was “inactive”.
In the case of `CCCCCCCCCCCCN(C)C`, the outcome is reported as “inactive”.
For `CCCCCCCCCCCCOS(=O)(=O)O`, the outcome was “inactive”.
For `Cc1cc(C)cc(C)c1`, the outcome was “inactive”.
For `CC[N+](CC)(CC)CC`, the outcome was “inactive” and the AC50 was 1.07 µM (active).
With `c1ccc2c(c1)Oc1ccccc1O2` the outcome was “inactive”.
With `C=CC(=O)OCC(COC(=O)C=C)(COC(=O)C=C)COC(=O)C=C` the outcome was “inactive”.
For `C=C(C)C(=O)OCC(CC)CCCC` (stereo not given), the outcome was “inactive”.
With `CCOC(=O)CC(=O)CCl` the AC50 was 36.1 µM (active).
In the case of `CC1(C)[C@H](/C=C2\CCSC2=O)[C@@H]1C(=O)OCc1coc(Cc2ccccc2)c1`, the outcome is reported as “inactive”.
In the case of `FC(F)OCC(F)(F)C(F)(F)F`, the outcome is reported as “inactive”.
With `Cc1cc(SCc2sc(-c3ccc(C(F)(F)F)c(F)c3)nc2C)ccc1OCC(=O)O` the outcome was “inactive”.
For `CC(C)(C)c1ccc(CCOc2ncnc3ccccc23)cc1`, the outcome was “inactive”.
With `C=CC(=O)NC(C)(C)CC(C)=O` the outcome was “inactive”.
In the case of `CCOP(=O)(OCC)SCCSCC`, the outcome is reported as “inactive”.
For `CN(C)CCN(C)C`, the outcome was “inactive”.
For `NC(=O)c1ccc(N)nc1`, the outcome was “inactive”.
